The list is not random: actives were taken first. Their share in the collection is about 5.2%.
APOBEC3A inh = inhibitors of human APOBEC3A DNA deaminase; P31941; recombinant A3A, FAM/TAMRA ssDNA deamination fluorescence; inhibition, % at 20 µM; 330,000 compounds, 0.41% hits; AID 493011;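 active = at least 40% inhibition at 20 µM here, with at most 30% in a related deaminase screen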;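 also: plate controls were A3A with DMSO for no effect and wells lacking A3A enzyme for full effect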
Target sequence (P31941 whole entry, looked up): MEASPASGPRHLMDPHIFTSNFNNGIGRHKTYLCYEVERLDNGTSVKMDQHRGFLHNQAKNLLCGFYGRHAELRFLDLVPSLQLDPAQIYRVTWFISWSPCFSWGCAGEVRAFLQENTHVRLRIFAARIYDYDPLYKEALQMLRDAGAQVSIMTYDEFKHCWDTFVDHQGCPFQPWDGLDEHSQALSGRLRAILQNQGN
CR mimetic SO = caloric restriction mimetics inhibiting age-related superoxide in yeast | S. cerevisiae aged cells, superoxide DHE fluorescence; hits give low values | superoxide response (% of plate mean), % at 10 µM | 330,000 compounds, 0.18% hits | AID 2690;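 active = superoxide response under a set limit, about three screen SD below normal, cut at about 65% in these data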;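 also: yeast aged for seven days with compound at 30 °C before DHE staining; 100% = average MFI of all compound-treated wells on the plate with controls excluded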
M18AAP inhibitor = PfM18AAP enzyme inhibition; recombinant PfM18AAP, H-Glu-NHMec fluorogenic cleavage; inhibition, % at 7.35 µM; 290,000 compounds, 1.2% hits; AID 1822;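 active = inhibition above the campaign mean inhibition over all tested compounds plus 3 SD, cut at about 28% in these data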;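 also: 0% = plate median of test compound wells and 100% = 2 mM ZnCl2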
ALR inh = inhibitors of human sulfhydryl oxidase ALR; P55789; purified ALR, DTT oxidation, H2O2 HRP-luminol luminescence; inhibition, % (concentration not given with the values); 290,000 compounds, 3.8% hits; AID 485317;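 active = mean replicate inhibition above about 79%, with every replicate also reaching it, limit read from the data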
CendR NRP1 mod = modulators of CendR peptide binding to human neuropilin-1. O14786. FAM-RPARPAR peptide binding to NRP-1, fluorescence polarization. inhibition, % at 25 µM. 360,000 compounds, 0.85% hits. AID 602438;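 active = inhibition or corrected inhibition above about 18%, plus a signal ratio from 0.5 to 1.5, limit read from the data, passing the limit was not always enough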
APOBEC3G inh = inhibitors of human APOBEC3G DNA deaminase; Q9HC16; recombinant A3G, ssDNA deamination FAM/TAMRA fluorescence; inhibition, % at 20 µM; 330,000 compounds, 0.28% hits;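 active = inhibition of at least 40% at 20 µM, with no more than 30% in the related APOBEC3A deaminase screen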;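 also: plate controls were DMSO wells with A3G for no effect and wells lacking A3G enzyme for full effect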
Target sequence (Q9HC16 whole entry, looked up): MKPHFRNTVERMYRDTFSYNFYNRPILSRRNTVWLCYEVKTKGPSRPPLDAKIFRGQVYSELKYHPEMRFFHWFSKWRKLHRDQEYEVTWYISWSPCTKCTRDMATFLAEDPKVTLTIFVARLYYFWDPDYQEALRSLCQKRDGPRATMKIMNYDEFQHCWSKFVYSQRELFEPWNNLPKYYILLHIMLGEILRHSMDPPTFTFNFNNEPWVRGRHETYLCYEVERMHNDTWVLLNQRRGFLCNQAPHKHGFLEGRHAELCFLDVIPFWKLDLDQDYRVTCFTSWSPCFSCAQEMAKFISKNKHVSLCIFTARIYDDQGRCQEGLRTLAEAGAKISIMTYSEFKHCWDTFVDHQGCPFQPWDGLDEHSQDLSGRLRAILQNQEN
Numbers without * were called inactive; ? = inconclusive; / = no result given.

SMILES	APOBEC3A inh	CR mimetic SO	M18AAP inhibitor	ALR inh	CendR NRP1 mod	APOBEC3G inh
COCCCNC(=S)NCCc1ccc(F)cc1	-4	74	6	5	-5	-7
CCCCN1CC[C@H]2C=CC[C@@H](C(=O)Nc3ccccc3)[C@H]2C1=O	-1	98	/	/	32*	0
COc1ccc(OC)c(Nc2nc3nonc3nc2N2CCCCC2)c1	-5	105	-7	-5	49*	-7
COc1ccccc1NC(=O)C(C)OC(=O)CCCN=C1NS(=O)(=O)c2ccccc21 (stereo not given)	7	76	/	8	2	5
COc1ccccc1C(=O)NC(CCSC)C(=O)NNC(=O)c1ccccc1O (stereo not given)	-3	64*	/	8	-4	-7
CCN(CC)C(=O)CSc1nnc(-c2cc3ccccc3cc2O)n1CC	-2	110	10	85*	7	-2
Cc1ccc2nc(Cl)c(/C=N/NC(=O)c3ccccc3O)cc2c1	2	89	-1	97*	-2	-4
CC(=O)N1CCN(C(=S)NC(=O)c2c(-c3ccccc3Cl)noc2C)CC1	1	106	6	95*	-14	-2
COc1cc([N+](=O)[O-])ccc1NC(=O)CCCOc1cccc(C)c1	1	87	3	0	20*	0
CCNc1ccc(C(=O)O)cc1N	0	82	-11	98*	-1	-4
N/C(CSc1ncccc1C(F)(F)F)=N\O	-1	114	-2	23	4	-11
CCOc1ccc(N(CC(=O)NN=C2CCN(C)CC2)S(C)(=O)=O)cc1	0	99	-6	91*	7	3
Cn1nnnc1SCc1ccccc1[N+](=O)[O-]	1	95	-13	2	1	-1
COCCNC(=O)c1ccccc1N(Cc1ccccc1)S(=O)(=O)c1ccc(C)cc1	2	96	-9	/	3	3
Cc1nnc(SCc2ccccn2)n(N)c1=O	-1	117	-5	4	3	-2
CC(=O)Nc1ccc(S(=O)(=O)Oc2ccc3c(c2)C(C)=CC(C)(C)N3)cc1	-4	96	1	?	/	-8
O=C(NCCN1CCOCC1)c1ccc(CSc2nc3ccncc3n2Cc2ccc(F)cc2)cc1	-1	80	2	99*	1	-5
Cc1cc(NC(=O)c2ccccc2)sc1C	-9	106	10	0	-18	-7
Cc1ccnc(Nc2nc(-c3ccc(O)cc3O)cs2)c1	-9	92	15	99*	-4	-12
CCN1/C(=C2\OC(=S)N(C)C2=O)C=Cc2ccccc21	-2	83	-9	3	-42	-9
Cc1ccc(NC2CCCN(C(=O)c3cc(C(C)C)[nH]n3)C2)cc1C (stereo not given)	1	91	13	99*	-1	-4
Cc1ccc(NC(=O)CSC2=Nc3ccccc3C3CC=NN23)c(C)c1 (stereo not given)	-3	107	19	7	-23	-6
COc1ccc(S(=O)(=O)N(C)CC(=O)N2CCN(C)CC2)cc1Cl	-2	101	6	3	0	-7
CC(C)CN1CCC(=O)N([C@H](CSc2ccc(Br)cc2)Cc2ccccc2)CC1	1	100	/	8	24*	0
Cc1nc(C)c(CC(=O)N/N=C/c2ccc(O)cc2)c(=O)[nH]1	0	105	-11	90*	8	-6
SMILES	APOBEC3A inh	CR mimetic SO	M18AAP inhibitor	ALR inh	CendR NRP1 mod	APOBEC3G inh
CN1C=CC=C/C1=C(\C#N)c1nc2ccccc2[nH]1	-4	88	-2	99*	-8	-9
COc1cc(/C=N/N2CCN(C3c4ccccc4-c4ccccc43)CC2)ccc1O	-3	99	-11	33	25	0
COc1ccccc1N1CCN(C(CNC(=O)c2ccc3c(c2)OCO3)c2cccnc2)CC1 (stereo not given)	-18	95	-12	57	29*	-3
COc1cccc(N2CCN(c3ccc4nnc(CCC(=O)Nc5ccccc5OC)n4n3)CC2)c1	-6	99	-1	80*	0	1
COc1ccc(NC2CCCN(C(=O)CSc3ccccn3)C2)cc1OC (stereo not given)	-4	110	16	99*	-14	-6
O=C(CSc1nc2ccccc2s1)NC1CCCc2ccccc21 (stereo not given)	3	109	5	/	4	-1
Cc1ccc(C)c(N2CCN(C(=O)C3CCN(c4nc(C)cc(C)n4)CC3)CC2)c1	3	78	-2	0	-4	-2
Cc1ccc(NC(=O)c2cccc(Cl)c2)nc1	1	106	0	-9	25*	-3
Cc1nc(CSc2ccc(Br)cc2)cs1	-4	92	-2	-12	20*	-12
COc1ccc(NC(=O)CSc2nc3cccnc3n2C)cc1	-4	111	4	99*	6	-7
O=C(NCC1CCCO1)c1ccc(NC(=O)c2cccc(Br)c2)cc1 (stereo not given)	-2	96	-10	-5	-2	-3
Cc1cnn(C(=O)c2ccccc2Br)c1	4	81	-1	-8	/	0
CC(=O)Oc1cccc(C(=O)Nc2ccccc2C(=O)N2CCCC2)c1	-7	106	1	30	20*	-8
O=C1CC(=O)CC(c2ccco2)C1	14	92	28*	/	-3	-2
O=C(NCC1CC1)C1(S(=O)(=O)c2ccccc2)CC=CC1	-1	95	-5	1	21*	-5
Cc1ccc(N2C(=O)NC(NS(=O)(=O)c3ccc(C)cc3)(C(F)(F)F)C2=O)cc1 (stereo not given)	-1	102	2	2	9	-14
Cc1c(NC(=O)/C(C#N)=C/c2ccc(-c3ccccc3Cl)o2)c(=O)n(-c2ccccc2)n1C	6	96	-4	88*	7	-2
CCN1CCN(C(=S)NC(=O)c2cccc(Br)c2)CC1	9	104	/	-5	43*	-8
O=C1Nc2cccnc2Sc2ccccc21	6	105	-2	-11	0	-1
Cc1cccc(NC(=S)N(CCCN2CCOCC2)Cc2ccco2)c1	1	99	1	/	-12	-10
CN1CCc2c(sc3nc(SCC(N)=O)n(-c4ccccc4)c(=O)c23)C1	0	98	6	-17	-28	3
Cc1ccc2nc(NC(=O)CSc3nncc(=O)n3N)sc2c1	3	112	10	99*	-6	18
C/C(=N/NC(=O)Cc1c(C)[nH][nH]c1=O)c1ccc(O)cc1	-6	112	4	98*	8	-9
C/C(=C\c1ccccc1)C1Nc2cccc3cccc(c23)N1	-5	79	/	-17	/	-12
COC(=O)c1ccc(N2CCN(C)CC2)c(NC(=O)c2cccnc2)c1	1	111	-9	-13	-6	-1
